Source: PubChem BioAssay (NCI)
The panel holds about 79,000 compounds, 15% with a hit somewhere; the sample as a whole holds those more often. The source made the active and inactive calls. Cut-off read from the data, not from the text of the source: active = growth inhibition above about 70%; inactive = the rest.

Tests used:
[1] = NCI Yeast Anticancer Drug Screen. Data for the rad52 strain (AID 147);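 note: 0% = growth of vehicle-treated control cultures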; details: S. cerevisiae rad52 mutant growth inhibition, active compounds read high
Procedure, shortened: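 Measured: yeast growth inhibition. System: strain with a defined DNA damage repair alteration. Reference: vehicle-treated control cultures.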

[2] = NCI Yeast Anticancer Drug Screen. Data for the wt1 strain (AID 149);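 note: 0% = growth of vehicle-treated wt1 cultures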; details: S. cerevisiae wt1 strain (SPY 50644) growth inhibition, active compounds read high
Procedure, shortened: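 Using yeast strain wt1, compound-induced growth inhibition was determined against vehicle-treated cultures.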

[3] = NCI Yeast Anticancer Drug Screen. Data for the rad50EPP+ strain (AID 151);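 note: 0% = growth of vehicle-treated control cultures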; details: S. cerevisiae rad50 mutant strain, active compounds read high
Procedure, shortened: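 One strain with a rad50 alteration (rad50EPP+) was compound-treated, its growth then compared to that of vehicle controls.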

[4] = NCI Yeast Anticancer Drug Screen. Data for the rad50 strain (AID 155);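 note: 0% = growth of vehicle-only cultures of the same strain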; details: S. cerevisiae rad50 strain growth inhibition, active compounds read high
Procedure, shortened: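 Relative growth inhibition (compound vs vehicle) was measured in yeast with a defined repair-gene alteration.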

[5] = NCI Yeast Anticancer Drug Screen. Data for the mec2-1 strain (AID 157); details: S. cerevisiae mec2-1 strain, active compounds read high
Procedure, shortened: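 Test agents were screened against the mec2-1 yeast strain, with defined DNA repair or cell cycle alteration. Growth was scored as inhibition against vehicle-only controls.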

[6] = NCI Yeast Anticancer Drug Screen. Data for the rad14 strain (AID 159);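 note: 0% = growth of vehicle-treated control cultures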; details: S. cerevisiae rad14 strain growth inhibition, active compounds read high
Procedure, shortened: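 Screen for anticancer potential: a yeast strain altered in DNA damage repair is grown with compound, and reduced growth is quantified against vehicle controls.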

[7] = NCI Yeast Anticancer Drug Screen. Data for the sgs1 mgt1 strain (AID 161);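 note: 0% = growth of cultures given vehicle only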; details: S. cerevisiae sgs1 mgt1 strain, active compounds read high
Procedure, shortened: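 Mutant yeast exposed to compound; growth scored against vehicle-only wells.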

[8] = NCI Yeast Anticancer Drug Screen. Data for the CLN2oe strain (AID 163);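 note: 0% = growth of vehicle-only control cultures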; details: S. cerevisiae CLN2oe strain, active compounds read high
Procedure, shortened: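 Here, growth inhibition in a cell-cycle-altered yeast strain after compound exposure was quantified against vehicle control growth.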

[9] = NCI Yeast Anticancer Drug Screen. Data for the cln2 rad14 strain (AID 165);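 note: 0% = growth equal to vehicle treated cultures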; details: S. cerevisiae cln2 rad14 strain, active compounds read high
Procedure, shortened: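 Growth of compound-exposed yeast (cln2 rad14 genotype) measured and expressed as inhibition relative to vehicle.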

[10] = NCI Yeast Anticancer Drug Screen. Data for the bub3 strain (AID 167); details: S. cerevisiae bub3 mutant strain, active compounds read high
Procedure, shortened: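 Screening used yeast with an engineered genetic alteration affecting cell cycle control. Compound-exposed cultures were compared with vehicle cultures, and reduced growth was taken as inhibition.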

[11] = NCI Yeast Anticancer Drug Screen. Data for the wt2 strain (AID 169);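 note: 0% = growth of vehicle-treated yeast cultures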; details: S. cerevisiae wt2 strain growth inhibition, active compounds read high
Procedure, shortened: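 Genetically defined yeast strains from a DNA-repair/cell-cycle panel were used. Compound-exposed yeast growth was measured, and the inhibition was calculated relative to vehicle treatment.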

[12] = NCI Yeast Anticancer Drug Screen. Data for the mlh1 strain (AID 171);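 note: 0% = growth of vehicle-treated control cultures of the same strain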; details: S. cerevisiae mlh1 strain growth inhibition, active compounds read high
Procedure, shortened: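 Here the genetically defined yeast mutant is grown with each compound, and the extent to which its growth falls below that of vehicle-exposed cells is reported.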

[13] = NCI Yeast Anticancer Drug Screen. Data for the mlh1 rad18 strain (AID 175); details: S. cerevisiae mlh1 rad18 strain growth inhibition, active compounds read high
Procedure, shortened: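 In this whole-cell yeast screen, a strain with altered DNA damage repair is challenged with compound, and its growth is measured against matched vehicle-treated controls.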

[14] = NCI Yeast Anticancer Drug Screen. Data for the rad18 strain (AID 177); details: S. cerevisiae rad18 mutant growth inhibition, active compounds read high
Procedure, shortened: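 Screen uses a yeast strain with a defined lesion in DNA damage repair; compound effect is read as loss of growth compared to untreated vehicle cultures.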

[15] = at 5.0 µM (retest, dose inferred, filed as 0.5)
[16] = at 50.0 µM (retest, dose inferred, filed as 5.0)

Measured: growth inhibition

Cc1ccc(S(=O)(=O)N/N=C/C2(c3ccccc3)c3ccccc3-c3ccccc32)cc1
active: [1]; at 11.0 µM 79% | [1]; at 33.0 µM 93% | [1]; at 100.0 µM 86% | [2]; at 33.0 µM 87% | [2]; at 100.0 µM 83% | [4]; at 11.0 µM 82% | [4]; at 33.0 µM 90% | [4]; [16] 92% | [4]; at 100.0 µM 77% | [5]; at 33.0 µM 78% | [5]; [16] 93% | [5]; at 100.0 µM 84% | [6]; at 33.0 µM 86% | [6]; at 100.0 µM 86% | [7]; [16] 93% | [8]; at 11.0 µM 80% | [8]; at 33.0 µM 91% | [8]; at 100.0 µM 76% | [9]; [16] 90% | [10]; at 33.0 µM 88% | [10]; [16] 90% | [11]; at 11.0 µM 76% | [11]; at 33.0 µM 91% | [11]; at 100.0 µM 80% | [12]; at 100.0 µM 71% | [13]; [15] 79% | [13]; [16] 91% | [13]; at 50.0 µM 70.5% | [14]; at 11.0 µM 80% | [14]; at 33.0 µM 91% | [14]; at 100.0 µM 89%
inactive: [1]; at 1.2 µM 41% | [1]; at 3.7 µM 45% | [2]; at 1.2 µM 25% | [2]; at 3.7 µM 13% | [2]; at 11.0 µM 34% | [3]; at 1.2 µM 11% | [3]; at 3.7 µM 2% | [3]; at 11.0 µM 17% | [3]; at 33.0 µM -8% | [3]; at 100.0 µM -37% | [4]; at 1.2 µM 4% | [4]; at 3.7 µM 36% | [4]; [15] 38% | [4]; at 50.0 µM 29.5% | [5]; at 1.2 µM 25% | [5]; at 3.7 µM 15% | [5]; [15] 22% | [5]; at 11.0 µM 27% | [5]; at 50.0 µM 7.7% | [6]; at 1.2 µM 9% | [6]; at 3.7 µM 9% | [6]; at 11.0 µM 45% | [7]; [15] 31% | [7]; at 50.0 µM 33.8% | [8]; at 1.2 µM 37% | [8]; at 3.7 µM 38% | [9]; [15] 45% | [9]; at 50.0 µM 16.1% | [10]; at 1.2 µM 19% | [10]; at 3.7 µM 9% | [10]; [15] 20% | [10]; at 11.0 µM 54% | [10]; at 50.0 µM 29.1% | [10]; at 100.0 µM 62% | [11]; at 1.2 µM -8% | [11]; at 3.7 µM 18% | [12]; at 1.2 µM 21% | [12]; at 3.7 µM 7% | [12]; at 11.0 µM 30% | [12]; at 33.0 µM 61% | [14]; at 1.2 µM 50% | [14]; at 3.7 µM 52%

CC(=O)C1=C(C)O/C(=C/c2cccc(Cl)c2)C1=O
inactive: [1]; at 1.2 µM 14% | [1]; at 3.7 µM 36% | [1]; at 11.0 µM 27% | [1]; at 33.0 µM 36% | [2]; at 1.2 µM -7% | [2]; at 3.7 µM 2% | [2]; at 11.0 µM 2% | [2]; at 33.0 µM -2% | [2]; at 100.0 µM 25% | [3]; at 1.2 µM 16% | [3]; at 3.7 µM 25% | [3]; at 11.0 µM 22% | [3]; at 33.0 µM 32% | [4]; at 1.2 µM -4% | [4]; at 3.7 µM 19% | [4]; [15] -1% | [4]; at 11.0 µM 21% | [4]; at 33.0 µM 18% | [4]; [16] 59% | [4]; at 50.0 µM 52.7% | [5]; at 1.2 µM -9% | [5]; at 3.7 µM 2% | [5]; [15] 2% | [5]; at 11.0 µM 0% | [5]; at 33.0 µM 7% | [5]; [16] 68%
active: [1]; at 100.0 µM 99% | [3]; at 100.0 µM 88% | [4]; at 100.0 µM 96% | [5]; at 50.0 µM 71%
